Screening results deposited in PubChem BioAssay by National Center for Advancing Translational Sciences (NCATS).
Most compounds without a hit are left out; they make up all but 2.6% or so of the library.
AmpC det inh: blocks E. coli AmpC beta-lactamase in presence of detergent. P00811. purified AmpC, nitrocefin hydrolysis with detergent. Potency, µM (titrated, usually from 28.7 µM), for inactives: at the top dose activity change, negative = inhibition. actives 0.09% (n = 71,000). AID 584; active means well fitted curve in the direction sought with a large enough effect; inconclusive means small, poorly fitted or top-dose-only effect; further: on the % scale 0 is the no-effect control and ±100 the full control effect
Target sequence (P00811 whole entry, looked up): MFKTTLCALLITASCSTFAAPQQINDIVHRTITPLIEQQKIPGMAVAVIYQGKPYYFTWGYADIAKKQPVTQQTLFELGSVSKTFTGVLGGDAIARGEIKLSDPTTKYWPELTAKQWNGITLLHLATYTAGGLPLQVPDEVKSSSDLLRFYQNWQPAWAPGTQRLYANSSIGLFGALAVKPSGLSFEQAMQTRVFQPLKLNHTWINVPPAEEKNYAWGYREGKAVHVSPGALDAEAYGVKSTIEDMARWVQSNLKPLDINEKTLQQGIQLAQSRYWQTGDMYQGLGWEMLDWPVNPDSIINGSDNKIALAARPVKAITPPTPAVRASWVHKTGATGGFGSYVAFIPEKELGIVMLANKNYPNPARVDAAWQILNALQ
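E. coli AmpC (5.3 nM) in 20 mM phosphate pH 7.0 with 0.01% Triton X-100, preincubated 15 min RT with compound; nitrocefin (2 uL of 800 uM stock) hydrolysis followed by 480 nm absorbance every 20 s over 4 min.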
AmpC inh no det: AmpC beta-lactamase inhibition, detergent-free assay | actives 1.8% (n = 71,000) | Potency, µM (doses to about 28.7 µM), for the others: at the highest dose activity change, negative = inhibition | P00811 | AmpC nitrocefin hydrolysis, absorbance 480 nm, no detergent; further: % of control where 0% means no effect
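AmpC, 20 mM phosphate pH 7.0; 15 min cpd preinc, RT; start with nitrocefin (800 uM stock); A480 kinetic read, 20 s intervals, 4 min. No-enzyme wells = negative control.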
Anthrax LT inh: anthrax lethal toxin internalization inhibition; Potency, µM (highest dose often 40 µM), inactives show at the top dose activity change, negative = inhibition, most hits filed as inhibitors; Cells, anthrax lethal toxin internalization, FRET ratio (460/530); actives 0.67% (n = 70,000); AID 912; further: on the % scale 0 is the no-effect control and ±100 the full control effect; nearly all actives have a fitted effect of over 50% in size
Prx2 Sm inh: blocks S. mansoni peroxiredoxin 2 enzymatic activity; actives 0.07% (n = 65,000); S. mansoni Prx2 activity coupled to TGR/GSH (TGR is thioredoxin glutathione reductase), NADPH fluorescence loss, qHTS; Potency, µM
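Prx2 inhibition was measured as reduced NADPH consumption when electrons flowed from NADPH through TGR and glutathione to Prx2 and H2O2. Plates were read kinetically over 8 min; enzyme reagents were held at 4 deg C during dispensing.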
* marks the source's active call; other numbers are inactive results; ? = inconclusive; . = no result shown; ! = not confirmed by another sample; [ ] = remark or other dose. Unless noted, the call rests on the fitted dose curve. Potency means the concentration at half of the fitted maximal effect.

SMILES | AmpC det inh | AmpC inh no det | Anthrax LT inh | Prx2 Sm inh
COC(=O)c1sc2nc(-c3ccco3)ccc2c1N | -4.3% | -10.5% | 2.6% | >57
CC1CCN(c2c(NCc3ccc(C(=O)NCC4COc5ccccc5O4)cc3)c(=O)c2=O)CC1 (configuration not stated) | 15.0% | 3.98µM*[single pt active] | -2.2% | >57
CCn1c2ccccc2c2nnc(SCCCn3c(=O)[nH]c4ccccc43)nc21 | -2.4% | 28.5% | 7.94µM* | .
COc1ccccc1NC(=O)CSc1nnc(Cn2c(=O)sc3ccccc32)n1C | 9.3% | 3.98µM*[single pt active] | -8.1% | >57
Cc1ccc(S(=O)(=O)Cc2ccc(C(=O)N3CCCCCC3)o2)cc1 | 15.4% | 49.1% | -7.7% | >57
COc1ccc(S(=O)(=O)Cc2ccc(C(=O)N3CCN(c4ccc(Cl)cc4)CC3)o2)cc1 | 5.4% | 84.2% | 12.6µM* | >57
O=S(=O)(Nc1cccnc1)c1cccc2cccnc12 | 11.4% | -9.5% | 3.2% | >57
CN1CCN(c2cc3c(c4c2[nH]c2ccccc24)C(=O)CC(C)(C)C3)CC1 | 12.1% | 3.16µM*[single pt active] | ? | >57
CCCC[S@@](=N)(=O)CC[C@@H](N)C(=O)O | -0.5% | -10.6% | 3.4% | >57
c1cc(CN2CCCCC2)cc(OCCCNc2nc3ccccc3s2)c1 | -0.5% | 74.5% | 25.1µM*! | >57
Cc1ccnc(N2C(=O)c3ccccc3C2Nc2cccc(C)c2C)c1 (configuration not stated) | 10.1% | 13.1% | -5.2% | >57
FC(F)(F)c1nc2ccc(SSc3ccc4nc(C(F)(F)F)[nH]c4c3)cc2[nH]1 | -3.6%[5.75 µM] | -21.8%[5.75 µM] | -9.8%[8 µM] | >57
O=C1C2=C(Nc3ccccc3SC2c2ccco2)c2ccccc21 (configuration not stated) | 6.7% | 0.398µM* | ? | .
COC(=O)[C@@H]1O[C@@H](SCCN)[C@@H](O)[C@H](O)[C@H]1O | -1.4%[5.75 µM] | 2.4%[5.75 µM] | -4.7%[8 µM] | >57
CC[C@H]1CN2CCc3cc(OC)c(OC)cc3[C@H]2C[C@@H]1C[C@H]1NCCc2c1[nH]c1ccc(O)cc21 | -4.3%[5.75 µM] | 13.2%[5.75 µM] | ? | >57
CCOC(=O)c1c(N)nn(C(C)=O)c1-c1ccccc1 | -6.6% | 2.2% | -1.0% | >57
CCc1nnc(NC(=O)CSc2nnc(COc3ccccc3C)o2)s1 | -3.4% | 12.6µM*[single pt active] | -2.0% | >57
CCN1CCCC1CNC(=O)c1cc2c(C)nc3ccccc3c2o1 (configuration not stated) | -2.1% | -8.9% | ? | >57
Cc1cc(C)n(CCc2nc(-c3cc4ccccc4o3)cs2)n1 | -2.5% | 101.1% | 25.1µM* | >57
COc1cccc(-c2nc(CS(=O)CC(=O)NCc3ccccc3)c(C)o2)c1 (configuration not stated) | 13.0% | 3.98µM*[single pt active] | -0.9% | >57
CC(C)[C@]1(O)[C@@H](OC(=O)c2ccc[nH]2)[C@]2(O)[C@@]3(C)C[C@@]4(O)O[C@@]5([C@H](O)[C@@H](C)CC[C@]35O)[C@]2(O)[C@]41C | -3.3%[5.75 µM] | 4.8%[5.75 µM] | 2.6%[8 µM] | >57
CC1(C(=O)NC2CCCCCC2)CCC(=O)N1Cc1ccc2c(c1)OCO2 (configuration not stated) | 2.7% | 40.9% | -1.8% | >57
Cc1ccc(CNC(=O)c2cc3c(-c4ccc(Cl)cc4)nn(C)c3s2)o1 | 16.0% | 3.98µM*[single pt active] | -8.0% | >57
Nc1ncnc2c1ncn2[C@@H]1CCCO1 | 10.1% | -2.9% | 9.4% | >57
CCOC(=O)C1CCCN(C(=O)c2ccc(CS(=O)(=O)Cc3ccccc3C)o2)C1 (configuration not stated) | -1.7% | 52.7% | ? | >57
SMILES | AmpC det inh | AmpC inh no det | Anthrax LT inh | Prx2 Sm inh
N#Cc1c(NC(=O)CSc2n[nH]c(Cc3ccccc3)n2)oc(-c2ccccc2)c1-c1ccccc1 | -1.3% | 10µM* | ? | >57
CC(C)C[C@H](N)c1nnc(S(=O)(=O)Cc2ccc(F)cc2)o1 | 2.51µM* | 2.51µM* | ? | >57
Cc1ccc(S(=O)(=O)C2(C(=O)Nc3cccc(F)c3)CC2)cc1 | 11.3% | 3.98µM*[single pt active] | -13.6% | >57
CCCCNC(=O)CS(=O)Cc1nc(-c2ccc(C)cc2)oc1C (configuration not stated) | 12.3% | 3.98µM*[single pt active] | -1.6% | >57
Cc1ccc(NC(=O)CC2Oc3ccccc3NC2=O)c(C)c1 (configuration not stated) | 13.0% | 3.98µM*[single pt active] | 0.4% | >57
Cc1noc(C)c1C(=O)Nc1nc(C23CC4CC(CC(C4)C2)C3)cs1 | -2.6% | 0.3% | 10µM* | >57
CCCCC/C=C\C/C=C\C/C=C\C/C=C\CCCC(=O)Nc1ccc(O)cc1 | -9.6% | 10µM* | ? | >57
CCOC(=O)c1cnc2c(C(F)(F)F)cccc2c1N1CCOCC1 | -6.7% | 33.0% | -9.5% | >57
CCOC(=O)c1c(NC(=O)c2cccs2)sc2c1CCCC2 | 10.7% | -3.9% | -21.2% | .
COc1ccc(CCNc2oc(-c3ccc(C)cc3)nc2C#N)cc1OC | 12.4% | 3.98µM*[single pt active] | 8.5% | >57
CCc1nccn1S(=O)(=O)c1ccc(C)c(C)c1 | 1.3% | -4.9% | -16.2% | >57
c1ccc2sc(SCN(C3CCCCC3)C3CCCCC3)nc2c1 | -2.6%[5.75 µM] | -11.8%[5.75 µM] | ? | >57
Oc1ccc2c3c1O[C@H]1c4[nH]c5ccccc5c4C[C@]4(O)[C@H](C2)N(CC2CC2)CC[C@@]314 | -2.2% | 31.8% | ? | >57
CCn1c(SCC(=O)N2CCOCC2)nc(O)cc1=O | 12.8% | 3.98µM*[single pt active] | -5.2% | >57
C[C@H]1C[C@H]2[C@H]3CCC4=CC(=O)C=C[C@@]4(C)[C@]3(F)[C@H](O)C[C@]2(C)[C@@]1(O)C(=O)COP(=O)(O)O | -1.1%[5.75 µM] | 2.6%[5.75 µM] | -6.7%[8 µM] | >57
COc1ccc(CCNc2nc(C)nc3c2oc2ccccc23)cc1OC | -2.2% | 101.1% | 10µM* | >57
COc1ccc(NC(=O)c2ccc(-c3ccc(-c4noc(C)n4)cc3C)cc2)cc1N1CCN(C)CC1 | -5.7% | 147.4% | ? | >57
CN(C)c1ccc(-c2nc(Nc3ccncc3)c3ccccc3n2)cc1 | 8.6% | 35.3% | 12.6µM* | >57
COc1cccc(-c2cncnc2NCc2ccccc2)c1 | 10µM* | 12.6µM* | ? | >57
O=Nc1ccc(Nc2ccccc2)cc1 | 8.3% | 5.5% | ? | .
COc1ccc(NC(=O)CCCC2=NS(=O)(=O)c3ccccc3N2)cc1 | 13.1% | 3.98µM*[single pt active] | 5.0% | >57
O=C1NC(=O)[C@]2(Cc3ccccc3N3CCN(c4ccccc4)CC32)C(=O)N1Cc1ccccc1 (some centres not stated) | 2.1% | 10µM*[single pt active] | . | >57
CC(=O)O[C@H]1C(=O)[C@]2(C)[C@H]([C@H](OC(=O)c3ccccc3)[C@@]3(O)C[C@H](OC(=O)[C@@H](O)[C@@H](NC(=O)c4ccccc4)c4ccccc4)C(C)=C1C3(C)C)[C@]1(OC(C)=O)CO[C@@H]1C[C@@H]2O | 2.1% | 117.4% | ? | >57
Nc1ccccc1O.O.O=C(O)[C@H]1[O][Sb][O][C@H]1C(=O)O | -1.7%[5.75 µM] | -4.6%[5.75 µM] | ? | 0.221*
COc1ccc(C(=O)[C@H]2[C@H]3[C@@H](C(=O)[C@@H]4OC[C@H]3O4)[C@H]3C=Cc4ccccc4N32)c(OC)c1 | -0.3% | 123.9% | ? | >57
CO[C@H]1[C@H](O)[C@H](O[C@@H]2[C@H](Oc3cccc4c(O)c5c(=O)oc6ccc(C)c7c(=O)oc(c34)c5c67)O[C@@H](C)[C@H](O)[C@H]2O)O[C@@H](C)[C@@H]1O | -3.3%[5.75 µM] | -3.0%[5.75 µM] | -1.9%[8 µM] | >57
C/C(=N\O)c1ccc2c3c([nH]c2c1)CCCC3 | 4.0% | -9.3% | 10µM* | .
